Calls of active or inactive are those of the source. Unless noted, calls come from the whole dose curve.
target: Glucocorticoid receptor (Homo sapiens) (UniProt P04150); test: GR-GFP Redistribution (AID 450;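 active = compounds whose dose series gives a full or clear partial fitted curve of increased nuclear translocation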); details: U2OS GR-GFP nuclear translocation, laser cytometry, 2 h
Potency is the fitted concentration of half-maximal effect.

Sequence of Glucocorticoid receptor (Homo sapiens) (P04150 whole entry, looked up, the tested form may be a part): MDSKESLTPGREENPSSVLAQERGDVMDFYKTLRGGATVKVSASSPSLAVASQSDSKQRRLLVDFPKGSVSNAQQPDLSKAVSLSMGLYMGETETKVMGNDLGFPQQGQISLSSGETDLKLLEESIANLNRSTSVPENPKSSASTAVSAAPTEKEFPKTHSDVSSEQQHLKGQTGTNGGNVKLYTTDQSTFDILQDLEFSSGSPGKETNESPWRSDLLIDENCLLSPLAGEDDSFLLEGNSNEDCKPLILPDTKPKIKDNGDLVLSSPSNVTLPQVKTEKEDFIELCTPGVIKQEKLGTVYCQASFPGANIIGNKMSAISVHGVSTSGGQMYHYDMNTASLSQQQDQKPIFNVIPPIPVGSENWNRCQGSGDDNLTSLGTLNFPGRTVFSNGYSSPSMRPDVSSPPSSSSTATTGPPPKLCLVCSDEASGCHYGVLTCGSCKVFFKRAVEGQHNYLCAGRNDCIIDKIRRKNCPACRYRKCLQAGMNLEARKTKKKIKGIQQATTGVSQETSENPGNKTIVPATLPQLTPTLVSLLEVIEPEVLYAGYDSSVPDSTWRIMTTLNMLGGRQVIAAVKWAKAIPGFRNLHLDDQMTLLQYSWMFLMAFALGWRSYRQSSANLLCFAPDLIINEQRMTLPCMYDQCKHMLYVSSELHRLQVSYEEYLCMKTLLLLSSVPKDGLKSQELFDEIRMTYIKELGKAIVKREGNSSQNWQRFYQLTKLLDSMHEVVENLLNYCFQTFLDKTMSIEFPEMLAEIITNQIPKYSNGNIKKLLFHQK

Potency, inactive:
Clc1ccccc1-c1ccc2ncnc(N3CCNCC3)c2c1 > 46 µM
CCNc1ncc2nc(-c3cccs3)c(=O)n(C)c2n1 > 9.22 µM
COCCn1c(=O)c(-c2cn(C)c3ccccc23)nc2cnc(N3CCOCC3)nc21 > 9.22 µM
CN(C)c1ccc(-c2cc(Nc3ccc(F)cc3)ncn2)cc1 > 46 µM
COc1ncc2nc(-c3cccs3)c(=O)n(CCc3ccccc3)c2n1 > 9.22 µM
COc1ncc2nc(-c3ccccc3)c(=O)n(-c3ccccc3)c2n1 > 9.22 µM
FC(F)(F)c1ccccc1-c1cc(NCc2ccccc2)ncn1 > 46 µM
Cn1c(=O)c(-c2ccc(Cl)cc2)nc2cnc(Nc3ccccc3)nc21 > 9.22 µM
COc1ccc(Oc2ncc3nc(-c4ccc(Cl)cc4)c(=O)n(C[C@H]4CCCO4)c3n2)cc1 > 9.22 µM
COc1cccc(Nc2ncc3nc(C)c(=O)n(C4CC4)c3n2)c1 > 9.22 µM
COc1cccc(Cn2c(=O)c(-c3cc(F)cc(F)c3)nc3cnc(N(C)C)nc32)c1 > 9.22 µM
CNc1nc(-c2ccc3c(c2)OCO3)nc2ccccc12 > 46 µM
COc1cccc(Cn2c(=O)c(C)nc3cnc(OC)nc32)c1 > 9.22 µM
Cc1nc2cncnc2n(C2CC2)c1=O > 9.22 µM
COc1cccc(Cn2c(=O)cnc3cncnc32)c1 > 9.22 µM
COCCn1c(=O)c(-c2cc(F)cc(F)c2)nc2cnc(N3CCOCC3)nc21 > 9.22 µM
CN(C)C(=O)c1ccc(-c2cc(NCc3cccnc3)ncn2)cc1 > 46 µM
Cc1noc(C)c1-c1cc(NCc2cccnc2)ncn1 > 46 µM
CS(=O)(=O)Nc1cccc(-c2ccc3ncnc(NCCN4CCOCC4)c3c2)c1 > 46 µM
COCCn1c(=O)c(C)nc2cnc(N(C)C)nc21 > 9.22 µM
COc1ccc2[nH]cc(CCNc3ncnc4ccc(-c5cccnc5)cc34)c2c1 > 46 µM
Cn1c(=O)c(-c2cccc(C#N)c2)nc2cnc(Oc3ccccc3)nc21 > 9.22 µM
O=c1c(-c2cc(F)cc(F)c2)nc2cnc(N3CCOCC3)nc2n1Cc1cccs1 > 9.22 µM
CNc1ncnc2ccc(-c3ccccc3CN(C)C)cc12 > 46 µM
CN(C)C(=O)c1ccc(-c2cc(Nc3ccccc3)ncn2)cc1 > 46 µM
COc1cccc(Nc2ncc3ncc(=O)n(CCc4ccccc4)c3n2)c1 > 9.22 µM
O=c1c(-c2ccc(F)cc2)nc2cnc(N3CCNCC3)nc2n1C1CC1 > 9.22 µM
COc1ccc(-c2nc3cnc(Nc4cccc(OC)c4)nc3n(C[C@H]3CCCO3)c2=O)cc1 > 9.22 µM
COc1cccc(-c2ccc3ncnc(NCc4ccccc4)c3c2)c1 > 46 µM
Cc1ccccc1-c1cc(N(C)C)ncn1 > 46 µM
Cc1cccc(CNc2cc(-c3c(C)noc3C)ncn2)c1 > 46 µM
COc1ccccc1CNc1cc(-c2c(C)noc2C)ncn1 > 46 µM
Cn1c(=O)c(-c2ccc(Cl)cc2)nc2cnc(N3CCOCC3)nc21 > 9.22 µM
COc1ncc2nc(C)c(=O)n(C3CC3)c2n1 > 9.22 µM
Cc1noc(C)c1-c1ccc2ncnc(N3CCN(C)CC3)c2c1 > 46 µM
CN(C)c1ccc(-c2ccc3ncnc(-n4ccnc4)c3c2)cc1 > 46 µM
O=c1cnc2cncnc2n1Cc1ccccc1Cl > 9.22 µM
CCNc1ncc2ncc(=O)n(CCOC)c2n1 > 46 µM

target: Glucocorticoid receptor (Homo sapiens) (UniProt P04150); test: GR-EFC Redistribution (AID 451); details: CHO-K1 GR-EFC translocation, beta-gal luminescence, 2 h
Procedure, shortened: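 Translocation of GR-ED fusion to nuclear EA restores b-gal, read by luminescence after 1 h room-temperature detection. Engineered CHO-K1 biosensor cells, 1,000/well, exposed 2 h at 37 C to titrations up to 46 uM final.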

Potency, inactive:
Clc1ccccc1-c1ccc2ncnc(N3CCNCC3)c2c1 > 46 µM
CCNc1ncc2nc(-c3cccs3)c(=O)n(C)c2n1 > 46 µM
COCCn1c(=O)c(-c2cn(C)c3ccccc23)nc2cnc(N3CCOCC3)nc21 > 46 µM
CN(C)c1ccc(-c2cc(Nc3ccc(F)cc3)ncn2)cc1 > 46 µM
COc1ncc2nc(-c3cccs3)c(=O)n(CCc3ccccc3)c2n1 > 46 µM
COc1ncc2nc(-c3ccccc3)c(=O)n(-c3ccccc3)c2n1 > 46 µM
Cc1noc(C)c1-c1nccc(N2CCOCC2)n1 > 46 µM
FC(F)(F)c1ccccc1-c1cc(NCc2ccccc2)ncn1 > 46 µM
Cn1c(=O)c(-c2ccc(Cl)cc2)nc2cnc(Nc3ccccc3)nc21 > 46 µM
COc1ccc(Oc2ncc3nc(-c4ccc(Cl)cc4)c(=O)n(C[C@H]4CCCO4)c3n2)cc1 > 46 µM
COc1cccc(Nc2ncc3nc(C)c(=O)n(C4CC4)c3n2)c1 > 46 µM
COc1cccc(Cn2c(=O)c(-c3cc(F)cc(F)c3)nc3cnc(N(C)C)nc32)c1 > 46 µM
CNc1nc(-c2ccc3c(c2)OCO3)nc2ccccc12 > 46 µM
Cc1nc2cncnc2n(C2CC2)c1=O > 46 µM
COc1cccc(Cn2c(=O)cnc3cncnc32)c1 > 46 µM
COCCn1c(=O)c(-c2cc(F)cc(F)c2)nc2cnc(N3CCOCC3)nc21 > 46 µM
CN(C)C(=O)c1ccc(-c2cc(NCc3cccnc3)ncn2)cc1 > 46 µM
Cc1noc(C)c1-c1cc(NCc2cccnc2)ncn1 > 46 µM
CS(=O)(=O)Nc1cccc(-c2ccc3ncnc(NCCN4CCOCC4)c3c2)c1 > 46 µM
COCCn1c(=O)c(C)nc2cnc(N(C)C)nc21 > 46 µM
COc1ccc2[nH]cc(CCNc3ncnc4ccc(-c5cccnc5)cc34)c2c1 > 46 µM
O=c1c(-c2cc(F)cc(F)c2)nc2cnc(N3CCOCC3)nc2n1Cc1cccs1 > 46 µM
CNc1ncnc2ccc(-c3ccccc3CN(C)C)cc12 > 46 µM
CN(C)C(=O)c1ccc(-c2cc(Nc3ccccc3)ncn2)cc1 > 46 µM
COc1cccc(Nc2ncc3ncc(=O)n(CCc4ccccc4)c3n2)c1 > 46 µM
O=c1c(-c2ccc(F)cc2)nc2cnc(N3CCNCC3)nc2n1C1CC1 > 46 µM
COc1ccc(-c2nc3cnc(Nc4cccc(OC)c4)nc3n(C[C@H]3CCCO3)c2=O)cc1 > 46 µM
COc1cccc(-c2ccc3ncnc(NCc4ccccc4)c3c2)c1 > 46 µM
Cc1ccccc1-c1cc(N(C)C)ncn1 > 46 µM
Cc1cccc(CNc2cc(-c3c(C)noc3C)ncn2)c1 > 46 µM
COc1ccccc1CNc1cc(-c2c(C)noc2C)ncn1 > 46 µM
Cn1c(=O)c(-c2ccc(Cl)cc2)nc2cnc(N3CCOCC3)nc21 > 46 µM
COc1ncc2nc(C)c(=O)n(C3CC3)c2n1 > 46 µM
Cc1noc(C)c1-c1ccc2ncnc(N3CCN(C)CC3)c2c1 > 46 µM
CN(C)c1ccc(-c2ccc3ncnc(-n4ccnc4)c3c2)cc1 > 46 µM
O=c1cnc2cncnc2n1Cc1ccccc1Cl > 46 µM
CCNc1ncc2ncc(=O)n(CCOC)c2n1 > 46 µM
COc1ccccc1-c1cncnc1NCCNC(C)=O > 46 µM
